Results from PubChem BioAssay AID1159580 (chemical genetic matrix, 2015).
The whole screen tested about 5,500 compounds, of which about 2,000 (36%) were called active. Roughly 18% stayed inconclusive and do not appear here. No stated cut-off is given here; in the data, active means normalized growth mostly below about 0.91 (no sharp cut-off); inconclusive means no clear call, values can overlap the other calls; inactive means mostly above about 0.92. The list shows a part of the results.

Assay: chemical genetic growth profiling, strain panel (AID 1159580);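 further: tested at 20 µM; growth read once vehicle control cultures reached saturation at 30 °C; 1 = growth at the plate median or of vehicle wells; lower values mean less growth of the strain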
Conditions: growth OD

Measured: normalized growth

Cc1ccnc(NS(=O)(=O)c2ccc(N)cc2)n1
inactive: S. cerevisiae deletion strains, locus YJR075W, strain HOC1, active compounds read low 1.02 | S. cerevisiae deletion strains, locus YKL009W, strain mrt4, active compounds read low 1.01 | S. cerevisiae deletion strains, locus YKL068W, active compounds read low 1 | S. cerevisiae deletion strains, locus YKL085W, strain MDH1 (second series), active compounds read low 1.01 | S. cerevisiae deletion strains, locus YKL085W, strain MDH1, active compounds read low 1.01 | S. cerevisiae deletion strains, locus YKL160W, strain elf1, active compounds read low 1.01 | S. cerevisiae deletion strains, locus YKL190W, strain CNB1, active compounds read low 0.985 | S. cerevisiae deletion strains, locus YKR001C, strain vps1, active compounds read low 1.02 | S. cerevisiae deletion strains, locus YKR026C, strain gcn3, active compounds read low 1.01 | S. cerevisiae deletion strains, locus YKR091W, strain srl3, active compounds read low 0.998 | S. cerevisiae deletion strains, locus YLL001W, strain dnm1, active compounds read low 1.01 | S. cerevisiae deletion strains, locus YLL026W, active compounds read low 1 | S. cerevisiae deletion strains, locus YLL041C, strain sdh2, active compounds read low 1 | S. cerevisiae deletion strains, locus YLR027C, strain aat2, active compounds read low 1 | S. cerevisiae deletion strains, locus YLR039C, strain RIC1, active compounds read low 1.04 | S. cerevisiae deletion strains, locus YLR058C, strain SHM2, active compounds read low 1.02 | S. cerevisiae deletion strains, locus YLR102C, strain apc9, active compounds read low 1.01 | S. cerevisiae deletion strains, locus YLR113W, strain HOG1, active compounds read low 0.984 | S. cerevisiae deletion strains, locus YLR221C, strain rsa3, active compounds read low 0.98 | S. cerevisiae deletion strains, locus YLR258W, strain gsy2, active compounds read low 0.975 | S. cerevisiae deletion strains, locus YLR262C, strain YPT6 (second series), active compounds read low 1.04 | S. cerevisiae deletion strains, locus YLR262C, strain YPT6, active compounds read low 1.05 | S. cerevisiae deletion strains, locus YLR268W, strain sec22, active compounds read low 1.03 | S. cerevisiae deletion strains, locus YLR320W, strain mms22, active compounds read low 0.961 | S. cerevisiae deletion strains, locus YLR330W, strain CHS5, active compounds read low 1.01 | S. cerevisiae deletion strains, locus YLR342W, strain FKS1 (second series), active compounds read low 1 | S. cerevisiae deletion strains, locus YLR342W, strain FKS1, active compounds read low 1.01 | S. cerevisiae deletion strains, locus YLR357W, strain rsc2, active compounds read low 1.04 | S. cerevisiae deletion strains, locus YLR370C, strain arc18, active compounds read low 1 | S. cerevisiae deletion strains, locus YLR371W, strain rom2, active compounds read low 1.01 | S. cerevisiae deletion strains, locus YLR384C, strain iki3, active compounds read low 1.01 | S. cerevisiae deletion strains, locus YLR418C, strain cdc73, active compounds read low 1.07 | S. cerevisiae deletion strains, locus YML016C, strain PPZ1, active compounds read low 1.01 | S. cerevisiae deletion strains, locus YML032C, strain rad52, active compounds read low 1.01 | S. cerevisiae deletion strains, locus YML120C, strain ndi1, active compounds read low 1.02 | S. cerevisiae deletion strains, locus YML124C, strain tub3, active compounds read low 1.01 | S. cerevisiae deletion strains, locus YMR058W, strain fet3, active compounds read low 1 | S. cerevisiae deletion strains, locus YMR078C, strain ctf18, active compounds read low 1.01 | S. cerevisiae deletion strains, locus YMR125W, strain sto1, active compounds read low 0.995 | S. cerevisiae deletion strains, locus YMR129W, active compounds read low 0.998 | S. cerevisiae deletion strains, locus YMR205C, strain PFK2, active compounds read low 1.01 | S. cerevisiae deletion strains, locus YMR223W, strain ubp8, active compounds read low 1 | S. cerevisiae deletion strains, locus YMR231W, strain pep5, active compounds read low 1 | S. cerevisiae deletion strains, locus YMR263W, strain SAP30, active compounds read low 0.996 | S. cerevisiae deletion strains, locus YMR307W, strain GAS1, active compounds read low 1.01 | S. cerevisiae deletion strains, locus YNL067W, strain RPL9B, active compounds read low 1.02 | S. cerevisiae deletion strains, locus YNL071W, strain lat1, active compounds read low 0.987 | S. cerevisiae deletion strains, locus YNL128W, strain TEP1, active compounds read low 1.02 | S. cerevisiae deletion strains, locus YNL153C, strain GIM3, active compounds read low 1.01 | S. cerevisiae deletion strains, locus YNL183C, strain NPR1, active compounds read low 0.972 | S. cerevisiae deletion strains, locus YNL209W, strain ssb2, active compounds read low 0.982 | S. cerevisiae deletion strains, locus YNL233W, strain BNI4, active compounds read low 1.01 | S. cerevisiae deletion strains, locus YNL248C, strain rpa49, active compounds read low 1.01 | S. cerevisiae deletion strains, locus YNL250W, strain rad50, active compounds read low 1.03 | S. cerevisiae deletion strains, locus YNL271C, strain bni1, active compounds read low 1.02 | S. cerevisiae deletion strains, locus YNL298W, strain CLA4, active compounds read low 1.02 | S. cerevisiae deletion strains, locus YNL307C, strain MCK1, active compounds read low 1.02 | S. cerevisiae deletion strains, locus YNL322C, strain KRE1 (second series), active compounds read low 0.998 | S. cerevisiae deletion strains, locus YNL322C, strain KRE1, active compounds read low 1 | S. cerevisiae deletion strains, locus YNR049C, strain mso1, active compounds read low 1.01 | S. cerevisiae deletion strains, locus YNR052C, strain pop2, active compounds read low 1.03 | S. cerevisiae deletion strains, locus YOL006C, strain TOP1, active compounds read low 1.03 | S. cerevisiae deletion strains, locus YOL012C, strain htz1 1.03 | S. cerevisiae deletion strains, locus YOL147C, strain pex11, active compounds read low 1.02 | S. cerevisiae deletion strains, locus YOR001W, strain rrp6, active compounds read low 1.01 | S. cerevisiae deletion strains, locus YOR061W, strain CKA2, active compounds read low 1.01 | S. cerevisiae deletion strains, locus YOR069W, strain VPS5, active compounds read low 1.01 | S. cerevisiae deletion strains, locus YOR070C, strain gyp1, active compounds read low 0.989 | S. cerevisiae deletion strains, locus YOR080W, strain dia2, active compounds read low 1.01 | S. cerevisiae deletion strains, locus YOR083W, strain WHI5, active compounds read low 0.979 | S. cerevisiae deletion strains, locus YOR106W, strain vam3, active compounds read low 0.975 | S. cerevisiae deletion strains, locus YOR136W, strain idh2, active compounds read low 1.01 | S. cerevisiae deletion strains, locus YOR144C, strain elg1, active compounds read low 1.02 | S. cerevisiae deletion strains, locus YOR184W, strain ser1, active compounds read low 1.03 | S. cerevisiae deletion strains, locus YOR231W, strain MKK1, active compounds read low 0.98 | S. cerevisiae deletion strains, locus YOR265W, strain rbl2, active compounds read low 1.01 | S. cerevisiae deletion strains, locus YOR270C, strain vph1, active compounds read low 1.04 | S. cerevisiae deletion strains, locus YOR290C, strain snf2, active compounds read low 0.964 | S. cerevisiae deletion strains, locus YOR316C, strain cot1, active compounds read low 1.01 | S. cerevisiae deletion strains, locus YPL051W, strain arl3, active compounds read low 1.01 | S. cerevisiae deletion strains, locus YPL055C, strain LGE1, active compounds read low 0.988 | S. cerevisiae deletion strains, locus YPL078C, strain atp4, active compounds read low 1.03 | S. cerevisiae deletion strains, locus YPL106C, strain sse1, active compounds read low 0.968 | S. cerevisiae deletion strains, locus YPL240C, strain hsp82, active compounds read low 0.989 | S. cerevisiae deletion strains, locus YPL241C, strain CIN2, active compounds read low 1.01 | S. cerevisiae deletion strains, locus YPL256C, strain CLN2, active compounds read low 0.965 | S. cerevisiae deletion strains, locus YPR119W, strain clb2, active compounds read low 1.01 | S. cerevisiae deletion strains, locus YPR141C, strain kar3, active compounds read low 1.03 | S. cerevisiae deletion strains, locus YPR163C, strain tif3, active compounds read low 1.03 | S. cerevisiae deletion strains, locus YPR167C, strain met16, active compounds read low 1 | S. cerevisiae deletion strains, strain wtn01, active compounds read low 1.02 | S. cerevisiae strains, strain wild type, active compounds read low 0.999
